The panel holds about 83,000 compounds, 20% with a hit somewhere; the sample as a whole holds those more often.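 Activity criterion: percent growth below 10, measured after cells in 96-well plates were exposed to a single compound concentration for 48 hours.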 Unmarked numbers belong to inactive results. Active and inactive are the calls of the source.

Holding throughout (assay): NCI-60 one-dose screen, 48 h (100 = growth as untreated, 0 = no growth, -100 = all killed)
What all share (settings): 10 µM unless noted

In test [1] the test system is SK-MEL-2 melanoma.
Test [2] relates to EKVX NSCLC.
In test [3] the test system is SN12C renal.
For test [4], the system named is UO-31 renal.
Test [5] relates to ACHN renal.
The test system of test [6] is CAKI-1 renal.
The test system of test [7] is A498 renal.
For test [8], the system named is CCRF-CEM leukemia.
Test [9] relates to MOLT-4 leukemia.
The subject of test [10] is SR leukemia.
In test [11] the test system is RPMI-8226 leukemia.
Test [12] has as its system OVCAR-8 ovarian.
Test [13] concerns SK-OV-3 ovarian.
In test [14] the test system is IGROV1 ovarian.
Test [15] deals with OVCAR-3 ovarian.
For test [16], the system named is HS 578T breast.
For test [17], the system named is NCI/ADR-RES ovarian.
For test [18], the system named is OVCAR-5 ovarian.
The subject of test [19] is OVCAR-4 ovarian.
Test [20] deals with TK-10 renal.

For the molecule `O=C(Nc1cccc(Cl)c1)Nc1ccccc1Cl`, the growth in test [1] was 98.5%; in test [2] it was 72.1%; in test [3], 81.5%; in test [4] it was 69.8%; in [5], 89.9%; in [6], 71.4%. In addition, the growth was 63.4% in [7]; 84.7% in test [8]; 75% in test [9]; 82.1% in [10]; 55.9% in test [11]; 87.3% in [12]. For the same molecule, the growth was 101% in test [13]; 85.9% in test [14]; 78.4% in test [15]; 90.7% in [16]; 80.6% in [17].

Consider `COc1cccc(/C=N\Nc2ccc([N+](=O)[O-])cn2)c1O`, for which the growth in [1] is 77.1%; in test [2], 83.9%; in test [3] it was 55%; in test [4] it was 26.9%; in [5] it was 28.5%; in test [6], 27.8%. Moreover, the growth in [7] is 39.8%; in test [8] it was 79.3%; in [10] it was 48.3%; in test [11] it was 62.6%; in test [12], 10.6%; in test [18], 104%. Moreover, the growth in test [19] was 29.5%; in test [13] it was 68.7%; in test [14] it was 36.2%; in test [15] it was 8.54% (active); in [16] it was 63.9%; in [17], 18.6%.

Regarding `CC[C@H](C)[C@H](N)C(=O)O`, the growth in test [1] is 109%; in [2], 107%; in test [3], 101%; in test [4], 83.9%; in test [20], 121%; in test [5], 103%. Further, the growth in [6] is 95.6%; in test [9], 116%; in [10], 90.7%; in [11] it was 104%; in test [12], 107%; in test [18] it was 97.7%. The growth in [19] is 109%; in [13], 107%; in test [14] it was 106%; in [15] it was 111%; in test [16], 91.7%; in [17], 104%.

As to `Cc1c(C(=O)CCl)c(=O)n(-c2ccccc2)n1C`, the growth was 71.4% in test [1]; 76.8% in test [2]; 86% in test [3]; 64.2% in test [4]; 47% in test [5]; 29.8% in [6]. The growth in test [7] was 77.4%; in test [9], 24.8%; in test [10] it was 20.1%; in [12] it was 72.3%; in test [18], 94.5%; in [13], 103%. Also, the growth in [14] was 48.6%; in test [15], 18.4%; in [16], 57.5%; in test [17], 83.3%.

With `COc1ccc(C(=O)N2N=C(c3ccc(F)cc3)CC2c2cn(-c3ccccc3)nc2-c2ccccc2)cc1` (stereo unspecified), the growth in test [1] is 75.1%; in test [2] it was 70.9%; in [3], 63%; in [4] it was 68.1%; in test [5], 86.5%; in test [6] it was 63.2%. Further, the growth in test [7] is 93.2%; in [8], 57.1%; in [9], 42.2%; in [11], 62%; in [12], 39.4%; in [18], 95.6%. For the same molecule, the growth in test [13] was 62%; in [14], 85%; in test [15], 45.8%; in test [16], 83.7%; in [17], 34.9%.

Consider `C(=Nc1ccc(-c2ccc(N=Cc3ccccc3)cc2)cc1)c1ccccc1`, for which the growth in test [1] is 109%; in test [2], 105%; in test [3], 93.3%; in test [4] it was 66.6%; in test [5] it was 101%; in test [6], 94.3%. Also, the growth in [7] was 97.9%; in test [8], 88.3%; in test [9] it was 83%; in test [10], 86.3%; in test [11], 103%; in [12], 109%. Further, the growth in test [18] was 116%; in [13] it was 103%; in [14], 87.6%; in [15], 111%; in test [16], 82.1%; in test [17] it was 101%.

Take `O=P(O)(O)C(O)(Cc1cccnc1)P(=O)(O)O`: the growth in test [1] was 111%; in [2], 103%; in test [3], 94%; in test [4], 84.6%; in test [5] it was 100%; in test [6], 94.2%. In addition, the growth is 119% in [7]; 79.1% in test [8]; 98.2% in [11]; 94.6% in test [12]; 118% in test [18]; 86.9% in test [19]. The figures for the growth in [13], in [14] and in [15] were 111%, 95.8% and 100%, respectively.

For `C=CCOC(=O)C1=C(C)NC2=C(C(=O)CCC2)C1c1ccc(F)cc1` (stereo unspecified), the growth in test [1] was 101%; in [2], 102%; in test [3], 92.1%; in test [4], 76.1%; in test [5] it was 89.6%; in test [6], 84.7%. Also, the growth in test [7] was 99.3%; in test [8], 98.1%; in test [9], 93.6%; in [10], 92.2%; in [12] it was 97%; in test [18], 98%. Further, the growth is 98.7% in [19]; 86.6% in [13]; 109% in [15]; 88.4% in [16]; 101% in [17].

`COc1cc(CN2CCC(N3CCCC3=O)c3ccccc32)cc(OC)c1OC` (stereo unspecified): the growth in [1] was 89.8%; in test [2] it was 66.1%; in [3] it was 79.7%; in [4], 56%; in [20] it was 86.3%; in [5] it was 91.3%. In addition, the growth in test [6] was 70.7%; in test [10], 59.1%; in [12], 84.2%; in [18] it was 103%; in [13], 100%; in test [14], 90.5%. Further, the results for the growth in test [15], in test [16] and in test [17] were 100%, 88.3% and 67.3%, respectively.

The record behind these values is PubChem BioAssay (NCI).
